The target of the first assay is SCAF4. The assay can be described thus: pooled miR-30 sensor sort-seq; sequence = guide strand. As to conditions: shRNA.
In the case of TAGTACTGCAAACACTTGCAGT, the sensor-assay potency score (higher = more potent) was -0.842. Still for that read-out and setting: to TAACATTTTCTGCTACTGGGGC belongs -0.447; to TTAGTGATGAGAATCATCTTGG, 0.534.

Regarding TTGTCTGAAACAGCTGAGCCAC, the sensor-assay potency score (higher = more potent) was -1.31.

TTGTTCTACTTCCATTTCCTGC gave a sensor-assay potency score (higher = more potent) of -0.925. Still for that read-out and setting: to TAACTGAGCTGTGATAGCCTGA belongs -0.339; to TTTCTTGAGATCGAGATCGGGG, -0.563.

A further assay has as its target SCAPER. Described as above. Particulars: shRNA.
In the case of TTAACAATTCTTCTACACGGGC, the sensor-assay potency score (higher = more potent) is -0.521. Same read-out and setting: to TAAACATTGATTGCATTGCAGA belongs -1.19; to TTATTTTACAGTCCACTGCAGT, -0.733; to ATAATCTGCAAGGACATCGTTC, -0.342. Same read-out and setting: to TTGAGCATCTGTCTTCTCTAGC belongs -0.0428; to TTCATCTGGAACATAAACCGTC, 0.155. In turn, TTCTTTATCACTGTCATCCTTT came in with a sensor-assay potency score (higher = more potent) of 0.0905. On the same count and under the same terms, to TTTTCTTCCATCATCCTGCGTC belongs 0.186; to TTGATCTAGCAATTCTTCCTTC, 0.245; to TTGAGTGTAATTCTCCTTGGGA, 0.0508. TTACATTCGACCACACTCTGAT registered a sensor-assay potency score (higher = more potent) of 0.939.

Another assay deals with SCG3. Described as above. Particulars: shRNA.
In turn, TATTGTTCCATATTTCACCATC showed a sensor-assay potency score (higher = more potent) of -0.949. Same read-out and setting: to TTTATGATCCAATCCACTCTTA belongs -0.0664; to TAATCTTGTCTTCTTCTGCTTC, -0.063; to TAGTAGAGTCATAATCATCGAT, 0.0703. The same measure, in the same setting: to TTTCAAGGTAGGAAACACCTTC belongs 0.087.

Take TTAATTTTTGTAAAACCTCTGC: the sensor-assay potency score (higher = more potent) is -0.0676. For the sequence TTCTTATAGATTGTCTTTCTTT, the sensor-assay potency score (higher = more potent) was -0.774.

Turning to TTGTCATGTTTCTTCAACCATT, the sensor-assay potency score (higher = more potent) is -1.02. TAGTTTAGAAACAATCTTGTCA registered a sensor-assay potency score (higher = more potent) of 0.211. The same measure, in the same setting: to TAGTTGATGAAGACCATCTGGA belongs 0.192. The same measure, in the same setting: to TTCTTCATGACTCTTCTCTGAT belongs 0.0122.

Another assay addresses SCGB1D4. The assay is described as above. As to conditions: shRNA.
TTCAATGAGAGTCGTTTCTTAA showed a sensor-assay potency score (higher = more potent) of -0.987. Still for that read-out and setting: to TTTCAATGAGAGTCGTTTCTTA belongs 0.178. On to TTCACTTCCAACTTGGCTGCAA, for which the sensor-assay potency score (higher = more potent) was determined as 1.11. On the same count and under the same terms, to TTTTTAGTGAAGATCAGGGTGT belongs 0.0112; to AATAAGAAGACTGTGATCTCAG, 0.355. The same measure, in the same setting: to AAGTTTGGCAACTTGGAGGTTT belongs -0.0937. Turning to TGATCTCAGAAGCAACAGCTGG, the sensor-assay potency score (higher = more potent) is -1.12. On the same count and under the same terms, as for TATCTGATCGGTGCAGTGCTTC, the figure is -0.707; as for ATTAAGTTTGGCAACTTGGAGG, -1.05. On to TCTTAAAAGATATCTGATCGGT, for which the sensor-assay potency score (higher = more potent) is -0.48. On the same count and under the same terms, as for AAAGATATCTGATCGGTGCAGT, the figure is 0.161.

The record behind these values is the OligoGym collection.
Note: reference of the scale not given here.
